Screening results (PubChem BioAssay)
SENP8 block-1: human SENP8 protease inhibitors, primary screen, biochemical, fluorescence, Nedd8 protein substrate, uHTS; Sentrin-specific protease 8 (Homo sapiens), Q96LD8; recombinant SENP8; inhibition, % at 20 µM; 360,000 compounds, 0.64% hits; in the data active means inhibition mostly above about 40%, no sharp cut-off; inactive means mostly below about 27%
Target sequence (Q96LD8 whole entry, looked up): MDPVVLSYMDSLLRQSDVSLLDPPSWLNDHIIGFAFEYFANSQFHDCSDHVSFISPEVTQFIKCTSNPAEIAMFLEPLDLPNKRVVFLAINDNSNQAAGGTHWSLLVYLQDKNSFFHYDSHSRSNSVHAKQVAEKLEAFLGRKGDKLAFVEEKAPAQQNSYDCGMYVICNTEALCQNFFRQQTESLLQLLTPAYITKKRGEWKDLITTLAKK
TRAIL sens C8: viability loss with TRAIL in NB7+C8 cells, primary screen, TRAIL sensitizer project, cell-based, ATPlite luminescence. inhibition (viability loss, TRAIL sensitization), % at 10 µM. 360,000 compounds, 1% hits. AID 624354, 2012;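 active means compounds causing at least 50% loss of cell viability in the single-dose screen, relative to plate controls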
SENP7 inh: SENP7 protease inhibitors, primary screen, biochemical, luminescence, uHTS | Sentrin-specific protease 7 (Homo sapiens), Q9BQF6 | recombinant SENP7, Z-RLRGG-aminoluciferin luminescence, 40 min | inhibition, % at 5 µM | 330,000 compounds, 1.5% hits | AID 434973, 2010;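 active means inhibition above about 50% at the single test dose, limit read from the data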
Target sequence (Q9BQF6 706-1050 limits assumed): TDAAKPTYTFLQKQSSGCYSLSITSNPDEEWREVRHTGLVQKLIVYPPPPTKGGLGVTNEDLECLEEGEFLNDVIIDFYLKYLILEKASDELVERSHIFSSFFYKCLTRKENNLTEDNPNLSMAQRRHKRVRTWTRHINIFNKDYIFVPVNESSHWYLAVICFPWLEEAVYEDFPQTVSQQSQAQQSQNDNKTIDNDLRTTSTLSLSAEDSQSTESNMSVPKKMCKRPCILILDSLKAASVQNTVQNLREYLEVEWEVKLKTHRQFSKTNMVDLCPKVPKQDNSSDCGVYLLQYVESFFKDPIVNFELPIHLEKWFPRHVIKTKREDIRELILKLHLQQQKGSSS
PPC-1+TRAIL kill: compounds killing PPC-1 cancer cells with TRAIL present, primary screen, TRAIL potentiator project, ATPLite luminescence, uHTS; cell killing (% activity), % at 4 µM or 5 µM; PPC-1 cells + TRAIL, ATPLite viability luminescence; 220,000 compounds, 0.41% hits;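 active means cell killing above 50% in the first pass at 4 µM, then a duplicate retest at 5 µM averaging 50% or more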
SENP6 block: SENP6 protease inhibitors, primary screen, biochemical, luminescence, uHTS; Sentrin-specific protease 6 (Homo sapiens), Q9GZR1; Recombinant SENP6 catalytic domain, aminoluciferin luminescence; inhibition, % at 10 µM; 330,000 compounds, 1.8% hits; AID 2599, 2010;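 active means inhibition above about 50% at the single tested dose, limit read from the data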
SENP8 block-2: SENP8 protease inhibitors, primary screen, biochemical, luminescence; Sentrin-specific protease 8 (Homo sapiens), Q96LD8; purified SENP8, Z-RLRGG-aminoluciferin cleavage; inhibition, % at 10 µM; 330,000 compounds, 1.2% hits; AID 2540, 2010; in the data active means inhibition above about 50%
Hits are given with their value; i = inactive; nt = no result given; ! = not active in a repeat. Hits are enriched below; roughly 3% of the tested compounds scored in any of these assays.

SMILES	SENP8 block-1	TRAIL sens C8	SENP7 inh	PPC-1+TRAIL kill	SENP6 block	SENP8 block-2
CC(C)(C)OC[C@H](NC(=O)c1[nH]cnc1C(=O)Nc1ccccc1F)C(=O)OC(C)(C)C	i	59.5	nt	nt	nt	nt
CCCc1cc(=O)[nH]c(SCC(=O)Nc2cc(S(=O)(=O)N3CCOCC3)ccc2Cl)n1	i	i	i	nt	i	i
CC(=O)Nc1ccc(S(=O)(=O)Nc2nccc(C)n2)cc1	i	i	i	nt	i	i
COc1cccc(NC(=O)CN(C)C(=O)c2csc3c2CCCC3)c1	i	i	i	nt	i	i
O=C(N/N=C\c1cccc(OC(=O)c2ccco2)c1)c1ccc2c(c1)OCO2	i	86.5	i	53.4	i	i
CCn1ccc(C(=O)Nc2cccc(Cl)c2)n1	i	i	i	i	i	i
COc1ccc(S(=O)(=O)Nc2ccccc2N2CCOCC2)cc1OC	i	i	i	nt	i	i
c1ccc2c(NCCc3c[nH]c4ccccc34)c3ccccc3nc2c1	i	75	i	nt	i	i
CC(C)CC(NC(=O)c1ccc(Cl)cc1)C(=O)OCC(=O)c1ccc2c(c1)NC(=O)CO2 (centres undefined)	i	73.0	i	i	i	i
Cc1ccc(CSc2nnc(-c3ccncc3)n2C)cc1	i	i	i	i	i	i
CSCC[C@H](NC(=O)C1CCC(CNC(=O)[C@@H]2CCCN2C(=O)OC(C)(C)C)CC1)C(=O)O (some centres undefined)	i	i	i	nt	i	i
O=C(Nc1ccc(N2CCCC2)c(Cl)c1)c1ccco1	i	55	i	i	i	i
Nc1nn2cc(-c3ccc(Br)cc3)nc2c2ccccc12	i	51	79	i	87	75
CCN(CC)c1ccc(C(=O)OCC(=O)Nc2ncccn2)cc1	i	i	i	nt	i	i
CCCc1c(C(=O)N/N=C/C=C/c2ccccc2)nnn1-c1nonc1N	i	54.7	nt	nt	nt	nt
COc1ccc(-c2cc(=O)c3cc(C)ccc3[nH]2)cc1	i	73.1	i	i	i	i
CCN(CC(=O)Nc1ccc2c(c1)OCCO2)C(=O)COc1ccc(C)cc1	i	i	i	nt	i	i
CCOC(=O)c1ccc(NC(=O)c2nc[nH]c2C(=O)NCCCCCNC(=O)OC(C)(C)C)cc1	i	51.7	i	i	i	i
O=S1(=O)CCOC[C@H](Cc2ccccc2)N1Cc1cccc(C(F)(F)F)c1	i	i	i	nt	i	i
COc1ccc(N=Nc2n(C)c3ccccc3[n+]2C)cc1	nt	nt	nt	92	nt	nt
Cc1ccc2cc(C(c3nnnn3C3CCCC3)N(Cc3cccnc3)Cc3ccco3)c(=O)[nH]c2c1 (centres undefined)	i	i	i	53	i	i
O=C(C[C@@H]1C/C=C/CC[C@H](Cc2ccc(F)cc2)C(=O)OC[C@@H](Cc2ccccc2)NC1=O)N[C@H](CO)Cc1ccccc1	i	77	i	nt	i	i
Cc1ccc(S(=O)(=O)Nc2ccc(-c3cn4ccc(C)cc4n3)cc2)cc1	i	i	i	i	i	i
CC1CCN(C(=O)c2cc3ccccc3c(=O)o2)CC1	i	i	i	i	i	i
COC(=O)c1sccc1NC(=O)c1cc2c(s1)CCCC2	i	i	56	i	i	i
SMILES	SENP8 block-1	TRAIL sens C8	SENP7 inh	PPC-1+TRAIL kill	SENP6 block	SENP8 block-2
Cc1nn(CC(=O)NCC(C)c2ccccc2)c(=O)c2cccn12 (centres undefined)	i	i	i	nt	i	i
Cc1ccc(-n2c(C)cc(C(=O)COC(=O)c3ccc[nH]c3=O)c2C)cc1	i	61	i	i	i	i
O=C(O)CCCNc1cc(N2CCN(C(=O)c3ccco3)CC2)c2noc3c2c1C(=O)c1ccccc1-3	77	i	i	nt	i	i
O=C(O)C(Cc1ccccc1)N1C(=O)/C(=C/c2cccs2)SC1=S (centres undefined)	41	i	i	i	i	i
COc1cc(C)ccc1S(=O)(=O)NC(=O)Cn1nnc(COc2ccc3c(c2)CCCC3)c1C	i	i	nt	nt	nt	nt
Cc1ccc(-c2noc(/C=C/c3ccccc3)n2)cc1	i	i	i	i	i	i
Nc1ncnc2c1ncn2[C@@H]1O[C@H](C(=O)Nc2ccc(Oc3ccccc3)nc2)[C@@H](O)[C@H]1O	i	i	nt	nt	nt	nt
CC(C)CN(C(=O)COc1ccc([N+](=O)[O-])cc1)c1c(N)n(CC(C)C)c(=O)[nH]c1=O	i	i	i	nt	i	i
Cc1cc([N+](=O)[O-])ccc1NCc1cccc2ccccc12	i	i	i	nt	i	i
Cc1ccc(S(=O)(=O)NN=C2CCN(Cc3ccccc3)CC2)cc1	i	i	i	i	i	i
COc1ccccc1C(=O)Nc1nc(-c2ccc(S(=O)(=O)N3CCOCC3)cc2)cs1	i	76	i	i	i	i
Cc1cccc(N2CCN(S(=O)(=O)c3ccc4c(c3)NC(=O)C(C)S4)CC2)c1C (centres undefined)	i	54	i	nt	i	i
CCCCC1CCC(C(=O)N(CCCC)c2c(N)n(CCCC)c(=O)[nH]c2=O)CC1 (centres undefined)	i	72	i	nt	i	i
Oc1ccc(/C=N/N2CCN(C3c4ccccc4-c4ccccc43)CC2)cc1O	i	58.3	i	i	i	i
COc1cccc(-c2cnc(C(O)c3ccc(Cl)cc3C)[nH]2)c1 (centres undefined)	i	i	nt	nt	nt	nt
COc1ccc(N2CCN(C(CNS(=O)(=O)c3cccs3)c3cccnc3)CC2)cc1 (centres undefined)	42	i	i	i	i	i
CCOC(=O)N1CCN(c2cc(NCCC(=O)O)c3c4c(onc24)-c2ccccc2C3=O)CC1	88	i	i	i	i	i
CC1=C(C(=O)N2CCOCC2)CC(CC(=O)NCCc2ccccn2)C(=O)N1Cc1ccc(C(C)(C)C)cc1 (centres undefined)	i	i	nt	nt	nt	nt
COCc1c(C(=O)NCc2ccccc2CN2CCCC2)oc2ccccc12	i	i	i	nt	i	i
O=C1C(NS(=O)(=O)c2cccs2)=C(N2CCN(c3ccccc3)CC2)C(=O)c2ccccc21	68.6	i	i	i	i	i
Oc1ccc(C=Nc2ccc3ncccc3c2)c(O)c1	nt	nt	i	i	84	89
CC(C)c1ccc(/C=N/NC(=O)c2c(Cl)cnn2C)cc1	i	83	i	i	i	i
Cn1nc(-c2ccc(Cl)cc2)nc2c(=O)n(C)c(=O)nc1-2	nt	nt	98	i	98	98
O=C(c1cccc(Cl)c1)N1CCCC(C(=O)N2CCN(c3ccccc3)CC2)C1 (centres undefined)	i	i	i	nt	i	i
COCCNc1nc(NCc2cccc(OC)c2)c2sc(-c3ccccc3)cc2n1	i	i	nt	nt	nt	nt
O=C(c1ccc(-c2ccccc2Cl)o1)N1CCCCCCC1	i	i	nt	nt	nt	nt
Cc1ccccc1NC1=C/C(=N\S(=O)(=O)c2cccs2)c2ccccc2C1=O	99	90	89	i	86	90
CC(OC(=O)c1ccc(S(C)(=O)=O)c([N+](=O)[O-])c1)C(=O)NC1C2CC3CC(C2)CC1C3 (centres undefined)	i	73	nt	nt	nt	nt
Nc1nc(N)c2cc([N+](=O)[O-])ccc2n1	i	i	nt	nt	nt	nt
